# Measured values: PubChem BioAssay (Tox21)
# Values joined by “and” are separate entries in the source; they are usually repeats but may differ in a detail not shown here. Identical values can stand only once. Records with an inconclusive call do not appear. Entries that show only a call come without a potency. Active and inactive are the calls of the source. Unless noted, calls come from the whole dose curve.
# Assays:
# [1] = qHTS assay to identify small molecule agonists of the peroxisome proliferator-activated receptor delta (PPARd) signaling pathway - cell viability counter screen (AID 743211; active = well fitted curve in the direction sought with a large enough effect in the repeat runs; an effect the other way counts as inactive or inconclusive; note: nearly all actives have a fitted effect of over 55% in size; note: potency is the fitted concentration of half-maximal effect)
# In short: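 Viability of GeneBLAzer PPARd UAS-bla HEK293H cells was assessed after 17 h compound incubation at 37C, using CellTiter-Glo reagent added after the reporter read and luminescence recorded 30 min later.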
# [2] = qHTS assay to identify small molecule antagonists of the peroxisome proliferator-activated receptor delta (PPARd) signaling pathway - cell viability counter screen (AID 743213; active = well fitted curve in the direction sought with a large enough effect in the repeat runs; an effect the other way counts as inactive or inconclusive; note: nearly all actives have a fitted effect of over 50% in size; note: potency is the fitted concentration of half-maximal effect)
# In short: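 PPARd-bla HEK293H cells were treated with compounds plus agonist L165041 (300 nM final) for 17 h at 37 C. Viability was then read in the same wells by CellTiter-Glo luminescence after 30 min at room temperature.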
# [3] = qHTS assay to identify small molecule agonists of the farnesoid-X-receptor (FXR) signaling pathway - cell viability counter screen (AID 743218; active = well fitted curve in the direction sought with a large enough effect in the repeat runs; an effect the other way counts as inactive or inconclusive; note: nearly all actives have a fitted effect of over 45% in size; note: potency is the fitted concentration of half-maximal effect)
# In short: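 In GeneBLAzer FXR-UAS-bla HEK 293T cells, compounds act for 16 h at 37 C. Cell viability is then scored in the reporter wells by CellTiter-Glo, 30 min at RT, luminescence.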
# [4] = qHTS assay to identify small molecule antagonists of the farnesoid-X-receptor (FXR) signaling pathway - cell viability counter screen (AID 743221; active = well fitted cell-killing curve with a large enough effect in the repeat runs, not every such curve was filed as active; note: nearly all actives have a fitted effect of over 50% in size; note: potency is the fitted concentration of half-maximal effect)
# In short: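 Quantitative HTS of the Tox21 10K library run in parallel with the beta-lactamase reporter read. HEK 293T cells carrying a UAS-driven bla reporter got compound and 50 uM CDCA (final) for 16 h; ATP-based luminescence followed.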
# [5] = qHTS assay to identify small molecule antagonists of the vitamin D receptor (VDR) signaling pathway - cell viability counter screen (AID 743225; active = well fitted curve in the direction sought with a large enough effect in the repeat runs; an effect the other way counts as inactive or inconclusive; note: nearly all actives have a fitted effect of over 50% in size; note: potency is the fitted concentration of half-maximal effect)
# In short: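 Cells (VDR-UAS-bla HEK 293T) are plated, rested 4 h at 37C, dosed with compound and 3 nM final 1-alpha,25-dihydroxy vitamin D3, and incubated 16 h. Viability is taken from CellTiter-Glo luminescence in the reporter wells.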
# [6] = qHTS assay to identify small molecule agonists of the NFkB signaling pathway - cell viability counter screen (AID 1159515); note: nearly all actives have a fitted effect of over 55% in size; note: potency is the fitted concentration of half-maximal effect
# In short: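 Viability in NFkB-bla ME-180 cells was measured by CellTiter-Glo luminescence, 30 min room temperature, in wells already treated 5 hr with compounds and read for reporter FRET.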
# [7] = qHTS assay to identify small molecule agonists of the endoplasmic reticulum stress response signaling pathway - cell viability counter screen (AID 1159517); note: nearly all actives have a fitted effect of over 50% in size; note: potency is the fitted concentration of half-maximal effect
# In short: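 Counter-screen wells were identical to the reporter wells. Cells were plated at 1,500 per well and dosed for 5 hr, then read for luminescence 30 min after CellTiter-Glo addition.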
# [8] = biological target: Nuclear receptor ROR-gamma (Homo sapiens) (UniProt P51449); experiment: qHTS assay to identify small molecule antagonists of the retinoid-related orphan receptor gamma (ROR-gamma) signaling pathway (AID 1159521; active = well fitted curve in the direction sought with a large enough effect in the repeat runs; an effect the other way counts as inactive or inconclusive; note: nearly all actives have a fitted effect of over 50% in size; note: potency is the fitted concentration of half-maximal effect)
# In short: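 RORγ antagonism is scored from reduced reporter luminescence in Tet-on CHO cells. Induction used 1 uM final doxycycline hyclate for 16 h at 37 C, following a 2 h compound exposure.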
# [9] = qHTS assay to identify small molecule agonists of the AP-1 signaling pathway - cell viability counter screen (AID 1159525); note: nearly all actives have a fitted effect of over 55% in size; note: potency is the fitted concentration of half-maximal effect
# In short: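 AP-1-bla ME-180 cells in Opti-MEM with 0.5% dialyzed FBS, compound exposure 5 h at 37 C in 15-point titration. Viability read in the same wells as ATP content by CellTiter-Glo luminescence, normalised to tetra-n-octylammonium bromide and DMSO controls.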
# [10] = biological target: Bile acid receptor (Homo sapiens) (UniProt Q96RI1); experiment: qHTS assay to identify small molecule agonists of the farnesoid-X-receptor (FXR) signaling pathway (AID 743220; active = well fitted activation curve with a large enough effect in the signal ratio in the repeat runs, not every such curve was filed as active; the % refers to the signal ratio)
# Chain of Bile acid receptor (Homo sapiens) (Q96RI1 whole entry, looked up): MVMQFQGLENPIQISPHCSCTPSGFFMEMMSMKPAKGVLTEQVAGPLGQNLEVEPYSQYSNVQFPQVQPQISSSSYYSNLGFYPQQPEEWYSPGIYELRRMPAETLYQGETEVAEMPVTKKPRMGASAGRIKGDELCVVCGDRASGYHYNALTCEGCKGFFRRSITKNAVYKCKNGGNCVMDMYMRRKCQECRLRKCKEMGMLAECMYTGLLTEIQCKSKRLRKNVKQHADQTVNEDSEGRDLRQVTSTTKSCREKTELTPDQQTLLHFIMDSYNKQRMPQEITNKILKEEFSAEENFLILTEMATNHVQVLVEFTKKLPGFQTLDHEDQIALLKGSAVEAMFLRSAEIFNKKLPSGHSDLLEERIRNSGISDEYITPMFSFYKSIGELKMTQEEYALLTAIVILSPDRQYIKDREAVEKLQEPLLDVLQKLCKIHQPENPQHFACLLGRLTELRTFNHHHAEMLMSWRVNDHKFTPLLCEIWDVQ
# In short: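 Beta-lactamase reporter under UAS control in GeneBLAzer FXR HEK 293T cells (5000/well) measured with LiveBLAzer FRET substrate after 2 h at room temperature. Compound exposure lasted 16 h at 37C.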
# [11] = biological target: Vitamin D3 receptor (Homo sapiens) (UniProt P11473); experiment: qHTS assay to identify small molecule agonists of the vitamin D receptor (VDR) signaling pathway (AID 743222); note: potency is the fitted concentration of half-maximal effect
# Chain of Vitamin D3 receptor (Homo sapiens) (P11473 whole entry, looked up): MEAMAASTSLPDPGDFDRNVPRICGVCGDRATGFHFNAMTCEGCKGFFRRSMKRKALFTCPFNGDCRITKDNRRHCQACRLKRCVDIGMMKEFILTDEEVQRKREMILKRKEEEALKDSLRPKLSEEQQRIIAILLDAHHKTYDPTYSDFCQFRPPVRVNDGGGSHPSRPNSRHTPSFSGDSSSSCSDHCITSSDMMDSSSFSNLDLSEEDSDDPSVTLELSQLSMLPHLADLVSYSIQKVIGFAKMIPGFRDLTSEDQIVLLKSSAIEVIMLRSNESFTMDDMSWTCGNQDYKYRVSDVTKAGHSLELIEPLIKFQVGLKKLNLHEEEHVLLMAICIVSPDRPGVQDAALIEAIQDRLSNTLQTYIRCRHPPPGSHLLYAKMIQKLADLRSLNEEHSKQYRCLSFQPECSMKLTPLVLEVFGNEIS
# In short: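 Agonist activity measured in VDR-bla reporter cells. Exposure 16 h, 37C, 5% CO2; detection by B/G FRET substrate, 2 h RT.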
# [12] = qHTS assay to identify small molecule agonists of the vitamin D receptor (VDR) signaling pathway - cell viability counter screen (AID 743224; active = well fitted curve in the direction sought with a large enough effect in the repeat runs; an effect the other way counts as inactive or inconclusive; note: nearly all actives have a fitted effect of over 50% in size; note: potency is the fitted concentration of half-maximal effect)
# In short: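 VDR-bla cell line, quantitative HTS format; 16 h compound incubation (37C, 5% CO2); ATP-based CellTiter-Glo luminescence measured in the reporter assay wells.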
# [13] = qHTS assay to identify small molecule agonists of the AP-1 signaling pathway (AID 1159526); note: potency is the fitted concentration of half-maximal effect
# [14] = biological target: Peroxisome proliferator-activated receptor delta (Homo sapiens) (UniProt Q03181); experiment: qHTS assay to identify small molecule agonists of the peroxisome proliferator-activated receptor delta (PPARd) signaling pathway (AID 743212); note: potency is the fitted concentration of half-maximal effect
# Chain of Peroxisome proliferator-activated receptor delta (Homo sapiens) (Q03181 whole entry, looked up): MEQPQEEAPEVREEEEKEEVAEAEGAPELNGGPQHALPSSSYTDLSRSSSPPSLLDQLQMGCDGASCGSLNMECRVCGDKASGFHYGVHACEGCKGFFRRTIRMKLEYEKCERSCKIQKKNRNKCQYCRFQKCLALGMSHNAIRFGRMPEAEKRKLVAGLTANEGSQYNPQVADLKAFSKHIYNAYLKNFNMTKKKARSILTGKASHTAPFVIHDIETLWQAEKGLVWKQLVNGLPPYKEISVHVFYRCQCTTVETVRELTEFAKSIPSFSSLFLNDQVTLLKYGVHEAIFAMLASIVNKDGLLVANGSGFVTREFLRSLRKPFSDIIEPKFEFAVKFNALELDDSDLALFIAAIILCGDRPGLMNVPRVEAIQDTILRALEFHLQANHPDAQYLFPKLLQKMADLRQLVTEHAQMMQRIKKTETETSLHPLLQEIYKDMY
# In short: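 Quantitative high-throughput agonist screen in a HEK293H beta-lactamase reporter line under UAS control. Compounds in DMSO, at 37 C. Fluorescence read after 2 h with FRET substrate at room temperature.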
# [15] = biological target: Peroxisome proliferator-activated receptor delta (Homo sapiens) (UniProt Q03181); experiment: qHTS assay to identify small molecule antagonists of the peroxisome proliferator-activated receptor delta (PPARd) signaling pathway (AID 743215; active = well fitted inhibition curve with a large enough effect in the signal ratio in the repeat runs, not every such curve was filed as active; the % refers to the signal ratio;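 note: cells stimulated with agonist L165041 at 300 nM final during compound exposure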; note: potency is the fitted concentration of half-maximal effect)
# In short: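 Antagonist-mode beta-lactamase reporter screen: HEK293H cells with UAS-bla under PPARd control, stimulated by 300 nM L165041 (final) alongside test compound for 17 h at 37 C, then FRET fluorescence after 2 h substrate incubation.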
# [16] = biological target: Vitamin D3 receptor (Homo sapiens) (UniProt P11473); experiment: qHTS assay to identify small molecule antagonists of the vitamin D receptor (VDR) signaling pathway (AID 743223; active = well fitted inhibition curve with a large enough effect in the signal ratio in the repeat runs, not every such curve was filed as active; the % refers to the signal ratio)
# In short: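 Fluorescence from LiveBLAzer B/G FRET substrate, read after 2 h at room temperature, reflects beta-lactamase reporter activity in VDR-bla cells treated 16 h at 37C with compounds and agonist 1alpha,25-dihydroxyvitamin D3 (3 nM final).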
# [17] = qHTS assay to identify small molecule antagonists of the retinoid-related orphan receptor gamma (ROR-gamma) signaling pathway - cell viability counter screen (AID 1159520; active = well fitted curve in the direction sought with a large enough effect in the repeat runs; an effect the other way counts as inactive or inconclusive; note: nearly all actives have a fitted effect of over 50% in size; note: potency is the fitted concentration of half-maximal effect)
# In short: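 Tet-on ROR gamma CHO cells were given compounds for 2 hr, then doxycycline hyclate at 1 uM final, and incubated 16 hr at 37 C. Viability was measured as ATP content by CellTiter-Glo luminescence.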
# [18] = biological target: Retinoic acid receptor RXR-alpha (Homo sapiens) (UniProt P19793); experiment: qHTS assay to identify small molecule agonists of the RXR signaling pathway (AID 1159527); note: nearly all actives have a fitted effect of over 35% in size; note: potency is the fitted concentration of half-maximal effect
# Chain of Retinoic acid receptor RXR-alpha (Homo sapiens) (P19793 whole entry, looked up): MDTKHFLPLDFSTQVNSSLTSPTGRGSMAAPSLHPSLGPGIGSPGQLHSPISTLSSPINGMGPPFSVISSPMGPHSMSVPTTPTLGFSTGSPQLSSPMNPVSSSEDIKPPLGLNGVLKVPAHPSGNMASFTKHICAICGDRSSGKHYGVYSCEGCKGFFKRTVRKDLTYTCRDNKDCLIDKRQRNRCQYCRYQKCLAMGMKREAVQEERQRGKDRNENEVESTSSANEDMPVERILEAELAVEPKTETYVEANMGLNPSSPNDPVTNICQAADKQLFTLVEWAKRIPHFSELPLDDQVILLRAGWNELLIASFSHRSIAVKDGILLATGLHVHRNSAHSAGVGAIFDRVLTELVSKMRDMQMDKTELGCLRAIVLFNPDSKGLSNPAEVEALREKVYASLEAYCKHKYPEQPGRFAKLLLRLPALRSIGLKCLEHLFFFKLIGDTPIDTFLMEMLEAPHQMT
# In short: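 qHTS of the Tox21 10K library in GeneBLAzer RXR-alpha HEK 293T cells carrying a beta-lactamase reporter […]; 16 hr treatment, 9-cis retinoic acid as agonist control, FRET read-out.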
# [19] = biological target: Bile acid receptor (Homo sapiens) (UniProt Q96RI1); experiment: qHTS assay to identify small molecule antagonists of the farnesoid-X-receptor (FXR) signaling pathway (AID 743217; active = well fitted inhibition curve with a large enough effect in the signal ratio in the repeat runs, not every such curve was filed as active; the % refers to the signal ratio; note: potency is the fitted concentration of half-maximal effect)
# In short: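 Beta-lactamase reporter under UAS control in HEK 293T cells; compound exposure 16 h at 37 °C in the presence of chenodeoxycholic acid (50 uM final); signal from B/G FRET substrate after 2 h at room temperature.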
Compound,Potency [1],Potency [2],Potency [3],Potency [4],Potency [5],Potency [6],Potency [7],Potency [8],Potency [9],Potency [10],Potency [11],Potency [12],Potency [13],Potency [14],Potency [15],Potency [16],Potency [17],Potency [18],Potency [19]
CCCCCCCC/C=C\CCCCCCCCOCCO,17.9 µM (active),25.4 µM (active),22.6 µM (active),28.4 µM (active),9 µM (active),31.9 µM (active),31.9 µM (active),20 µM (active),25.4 µM (active),–,–,–,–,–,–,–,–,–,–
N/C(=N\N=C\c1ccc(Cl)cc1)N/N=C/c1ccc(Cl)cc1,inactive,–,–,inactive,–,13.4 µM (active),23.9 µM (active),–,13.4 µM (active),inactive,inactive,26.6 µM (active),–,–,–,–,–,–,–
COc1c(C)c2c(c(O)c1C/C=C(\C)CCC(=O)O)C(=O)OC2,–,–,–,–,–,inactive,16.9 µM (active),0.133 µM (active),inactive,inactive,inactive,inactive,inactive,–,–,–,–,–,–
CN1CCN(CCC(=O)N2c3ccccc3Sc3ccc(C(F)(F)F)cc32)CC1,11.9 µM (active),–,21.1 µM (active),33.5 µM (active),–,inactive,inactive,–,inactive,inactive,inactive,21.1 µM (active),–,inactive,29.8 µM (active),–,–,–,–
Nc1ccccc1O,inactive,inactive,inactive,–,inactive,38.4 µM (active),–,inactive,15.3 µM (active),inactive,inactive,inactive,–,inactive,inactive,inactive,inactive,inactive,–
CN(C/C=C/C#CC(C)(C)C)Cc1cccc2ccccc12,–,inactive,–,–,–,21.3 µM (active),inactive,inactive,inactive,inactive,inactive,–,–,–,–,inactive,–,–,–
Oc1c(Cl)cc(Cl)c2cccnc12,–,–,–,inactive,–,0.477 µM (active),inactive,11.9 µM (active),–,–,–,–,–,–,–,–,–,–,–
O=C1c2c(O)ccc(Nc3ccc(CCO)cc3)c2C(=O)c2c([N+](=O)[O-])ccc(O)c21,–,inactive,inactive,inactive,inactive,inactive,inactive,inactive,inactive,inactive,–,inactive,–,inactive,–,–,–,–,inactive
CC1=C(/C=C/C(C)=C/C=C/C(C)=C/C=O)C(C)(C)CCC1,12.2 µM (active),43.4 µM (active),21.8 µM (active),48.7 µM (active),13.7 µM (active),38.7 µM (active),–,30.5 µM (active),34.5 µM (active),–,–,–,–,inactive,48.7 µM (active),–,24.2 µM (active),345 nM (active),61.3 µM (active)
O=C1CCCCCN1SSN1CCCCCC1=O,inactive,inactive,–,inactive,–,inactive,inactive,24.3 µM (active),–,inactive,–,–,–,inactive,–,–,–,–,inactive
O=C1CCCc2c1cc1ccc3cccc4ccc2c1c34,–,–,–,–,inactive,inactive,inactive,–,inactive,–,19.7 µM (active),–,22.2 µM (active),49.6 µM (active),–,–,–,–,–
CCCCN(CCCC)C(=O)N(CCCC)CCCC,inactive,inactive,inactive,inactive,–,inactive,–,inactive,inactive,–,inactive,–,–,inactive,inactive,–,inactive,inactive,–
C=CC(=O)OCC(CO)(COCC(COC(=O)C=C)(COC(=O)C=C)COC(=O)C=C)COC(=O)C=C,3.05 µM (active),5.43 µM (active),4.31 µM (active),9.65 µM (active),5.43 µM (active),48.4 µM (active),3.42 µM (active),2.7 µM (active),24.2 µM (active),–,inactive,3.84 µM (active),–,–,4.31 µM (active),–,–,–,–
Oc1ccc(N=Nc2ccccc2)cc1,–,–,inactive,–,–,inactive,inactive,inactive,inactive,–,–,–,–,inactive,inactive,–,–,–,–
C=CC(=O)OCC(CO)(COC(=O)C=C)COC(=O)C=C,6.94 µM (active) and 11 µM (active),–,19.6 µM (active) and 17.4 µM (active),34.8 µM (active) and 30.9 µM (active),13.9 µM (active) and 15.5 µM (active),inactive,21.9 µM (active),2.44 µM (active) and 6.86 µM (active),49.1 µM (active) and 49 µM (active),–,–,12.3 µM (active) and 13.8 µM (active),–,–,–,–,–,–,–
